Test [1] can be described thus: qHTS assay to identify small molecule agonists of the androgen receptor (AR) signaling pathway in the presence of an antagonist - cell viability counter screen (AID 1259379). Also: nearly all actives have a fitted effect of over 25% in size. Also: potency is read from the fitted curve at half-maximal effect. The method in brief:
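In MDA-kb2 cells (human breast carcinoma, MMTV-luciferase), compounds at 15 concentrations plus 3.0uM nilutamide; 16 hr, 37C, 0% CO2; CellTiter-Fluor fluorescence read for viability.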
For orientation: qHTS replaces the single test concentration by a dilution series.

Test [2] in a line: qHTS assay to identify small molecule agonists of the estrogen receptor beta (ER-beta) signaling pathway - cell viability counter screen (AID 1259380). Also: nearly all actives have a fitted effect of over 30% in size. Also: potency is read from the fitted curve at half-maximal effect. The method in brief:
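Viability of ER-beta-UAS-bla HEK293T cells was determined by CellTiter-Glo luminescence following 16 hr treatment with test compounds at 37C.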

Test [3] addresses Androgen receptor (Homo sapiens) (UniProt P10275). The test can be described thus: qHTS assay to identify small molecule agonists of the androgen receptor (AR) signaling pathway in the presence of an antagonist (AID 1259381; calls by dose curve; also: nearly all actives have a fitted effect of over 15% in size). The method in brief: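 Here, 15-concentration compound series were pin-transferred onto MDA-kb2 MMTV-luciferase cells already dosed with nilutamide (3.0uM final). After 16hr at 37C, ONE-Glo was added and luminescence read 30min later at room temperature.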

The nature of test [4]: qHTS assay to identify small molecule antagonists of the estrogen receptor beta (ER-beta) signaling pathway - cell viability counter screen (AID 1259382). Also: nearly all actives have a fitted effect of over 55% in size. Also: potency is read from the fitted curve at half-maximal effect. The method in brief: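 Tox21 10K library tested in qHTS format on ER-beta-bla HEK293T cells stimulated with 1nM E2; 16 hr treatment at 37C. Same-well CellTiter-Glo luminescence served as the cell viability measure.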
Test [5] can be described thus: qHTS assay to identify small molecule agonists or antagonists of the thyroid stimulating hormone receptor (TSHR) signaling pathway - wild type cell line counter screen (AID 1259384; calls by dose curve). The method in brief: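 Wild-type Hek293 cells, 800/well, 18 h at 37C, then compound with Ro20-1724 for 30 min RT. cAMP by HTRF (cAMP-d2/anti-cAMP cryptate), 1 h RT, fluorescence read. 15 concentrations, triplicates.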

Test [6] has as its target Thyrotropin receptor (Homo sapiens) (UniProt P16473). In words: qHTS assay to identify small molecule antagonists of the thyroid stimulating hormone receptor (TSHR) signaling pathway (AID 1259385; calls by dose curve; also: nearly all actives have a fitted effect of over 20% in size; also: potency is read from the fitted curve at half-maximal effect). The method in brief:
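TSHR-HEK293 cells (800/well) plated 18 h, then compounds with Ro20-1724 and TSH at 1.5 ng/mL final, 30 min at room temperature. cAMP quantified by HTRF (cAMP-d2/anti-cAMP-cryptate, 1 h); 15 concentrations in triplicate.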

The nature of test [7]: qHTS assay to identify small molecule antagonists of the progesterone receptor (PR) signaling pathway - cell viability counter screen (AID 1346798). Also: nearly all actives have a fitted effect of over 50% in size. Also: potency is read from the fitted curve at half-maximal effect. The method in brief: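 Counter screen for cytotoxicity: viability of PR-UAS-bla HEK293T cells was measured with CellTiter-Glo luminescence following 16 hr compound exposure in the presence of R5020.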
Test [8] is described as follows: qHTS assay to identify small molecule antagonists of the TGF-beta/Smad signaling pathway - cell viability counter screen (AID 1346824). Also: nearly all actives have a fitted effect of over 50% in size. Also: potency is read from the fitted curve at half-maximal effect. The method in brief:
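SBE-bla HEK 293T cells, incubated overnight, then compound plus 0.25 ng/mL TGF-beta1 (stock added) for 5 hr at 37 C. Viability was read in the same wells by CellTiter-Glo luminescence after 30 min at room temperature.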

Test [9] in a line: qHTS assay to identify small molecule agonists of the TGF-beta/Smad signaling pathway - cell viability counter screen (AID 1346829). Also: nearly all actives have a fitted effect of over 45% in size. Also: potency is read from the fitted curve at half-maximal effect. The method in brief:
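Same-well cytotoxicity: CellTiter-Glo added after the 2 hr room-temperature beta-lactamase substrate step, luminescence measured 30 min later; cells had 5 hr of compound at 37 C.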

Test [10] deals with Thyrotropin-releasing hormone receptor (Homo sapiens) (UniProt P34981). In words: qHTS assay to identify small molecule antagonists of the thyrotropin-releasing hormone receptor (TRHR) signaling pathway (AID 1346877; active = well fitted inhibition curve with a large enough effect in the repeat runs, not every such curve was filed as active; also: series mostly up to about 51 µM). The method in brief: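 In this cell-based calcium flux format, HEK293 cells expressing TRHR received test compound for 5 min before the agonist TRH (1 nM final). Dye loading lasted 2 h at 37 °C.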

Test [11] has the same target. The test can be described thus: qHTS assay to identify small molecule agonists of the thyrotropin-releasing hormone receptor (TRHR) signaling pathway (AID 1346891; calls by dose curve; also: series mostly up to about 58 µM). The method in brief: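 Cells: TRHR-Hek293, seeded and incubated 18 h. Dye loading: 2 h at 37 °C. Compound added from DMSO stock by pin tool. Read-out: kinetic calcium fluorescence over 3 min.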
Test [12] is described as follows: Caspase-3/7 induction in HepG2 cells by small molecules, qHTS assay (AID 1346978). Also: nearly all actives have a fitted effect of over 15% in size. The method in brief: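 Wild-type HepG2 cells, 2,000/well, settled 5 hr at 37 C and 5% CO2, then compound-treated for 17 hr; caspase-3/7 activity read by luminescent Caspase-Glo 3/7 after 30 min at room temperature.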
The nature of test [13]: qHTS assay to identify small molecule agonists of the estrogen receptor alpha (ER-alpha) signaling pathway in the presence of an antagonist - cell viability counter screen (AID 1259386).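 Also: cells exposed to compounds for 22 h at 37 °C before the viability read; nearly all actives have a fitted effect of over 30% in size.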 Also: potency is read from the fitted curve at half-maximal effect. The method in brief: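 Fluorescent CellTiter-Fluor viability signal from VM7Luc4E2 cells, with the reagent added during the final hour of a 22hr compound exposure at 37C in the presence of 10.0nM ICI-182,780.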

Test [14] addresses Progesterone receptor (Homo sapiens) (UniProt P06401). The test can be described thus: qHTS assay to identify small molecule agonists of the progesterone receptor (PR) signaling pathway (AID 1346784; calls by dose curve; also: nearly all actives have a fitted effect of over 30% in size). The method in brief:
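Cells (PR-UAS-bla HEK 293T, GripTite) were plated in assay medium containing 2% charcoal-stripped FBS and incubated 6 hr. Test compounds in DMSO were added for 16 hr at 37C. FRET substrate was then loaded for 2 hr at room temperature before fluorescence reading.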

For test [15] the target is unchanged. The test can be described thus: qHTS assay to identify small molecule antagonists of the progesterone receptor (PR) signaling pathway (AID 1346795; active = well fitted inhibition curve with a large enough effect in the signal ratio in the repeat runs, not every such curve was filed as active; the % refers to the signal ratio). The method in brief:
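Antagonist mode: compounds tested against 1 nM (final) promegestone stimulation in HEK293T cells expressing PR-UAS-bla reporter, 16 hr at 37C, 5% CO2; beta-lactamase activity detected via B/G FRET substrate after 2 hr at room temperature.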

Test [16] is described as follows: qHTS assay to identify small molecule agonists of the TGF-beta/Smad signaling pathway (AID 1346859; active = well fitted activation curve with a large enough effect in the signal ratio in the repeat runs, not every such curve was filed as active; the % refers to the signal ratio; also: series mostly up to about 77 µM). The method in brief: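 Reporter line: HEK 293T with stably integrated SBE-controlled beta-lactamase. Compound exposure lasts 5 hr at 37 C and 5% CO2; substrate loading follows for 2 hr at room temperature, with emission read at 460 and 530 nm.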
A short description of test [17]: Human pregnane X receptor (PXR) small molecule agonists, qHTS cell viability counter screen (AID 1346977). Also: nearly all actives have a fitted effect of over 50% in size. Also: potency is read from the fitted curve at half-maximal effect. The method in brief:
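Cytotoxicity counter screen run in the same wells as the PXR luciferase assay, using PXR-Luc HepG2 cells in charcoal-stripped serum medium. Viability: CellTiter-Fluor fluorescence after 24hr compound treatment.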

Test [18] can be described thus: Caspase-3/7 induction in CHO-K1 cells by small molecules, qHTS cell viability counter screen (AID 1346979). Also: nearly all actives have a fitted effect of over 35% in size. Also: potency is read from the fitted curve at half-maximal effect. The method in brief:
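Cytotoxicity counter screen run in parallel with the caspase-3/7 assay: CHO-K1 cells, 16hr compound treatment at 37C, then CellTiter-Fluor for 1hr before fluorescence reading.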

Test [19] can be described thus: qHTS assay to identify small molecule agonists of the progesterone receptor (PR) signaling pathway - cell viability counter screen (AID 1346799; calls by dose curve; also: nearly all actives have a fitted effect of over 45% in size). The method in brief: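 Cells (PR-UAS-bla HEK293T) are plated at 3,000/well in 2% charcoal-stripped FBS medium, rested 6 hr, dosed and incubated 16 hr at 37C. CellTiter-Glo is then added and luminescence measured after 30 min at room temperature.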

The target of test [20] is Estrogen receptor (Homo sapiens) (UniProt P03372). In words: qHTS assay to identify small molecule agonists of the estrogen receptor alpha (ER-alpha) signaling pathway in the presence of an antagonist (AID 1259383; calls by dose curve; also: top concentration of the series differs between compounds; nearly all actives have a fitted effect of over 15% in size). The method in brief: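 In VM7Luc4E2 cells, 4,000 per well, compounds at 15 concentrations were co-incubated 22hr at 37C with 10.0nM final ICI-182,780. Luminescence from the stably transfected 4×ERE-luciferase reporter was recorded 30min after ONE-Glo addition.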

Unmarked numbers belong to inactive results. Records with an inconclusive call do not appear. Active and inactive are the calls of the source. Unless noted, calls follow the shape of the dose curve; as a rule, active = well fitted curve in the direction sought with a large enough effect in the repeat runs; inconclusive = weak or mixed curves; inactive = no such curve, though single readings can be large; an effect the other way counts as inactive or inconclusive.

Sequence of Progesterone receptor (Homo sapiens) (P06401 whole entry, looked up): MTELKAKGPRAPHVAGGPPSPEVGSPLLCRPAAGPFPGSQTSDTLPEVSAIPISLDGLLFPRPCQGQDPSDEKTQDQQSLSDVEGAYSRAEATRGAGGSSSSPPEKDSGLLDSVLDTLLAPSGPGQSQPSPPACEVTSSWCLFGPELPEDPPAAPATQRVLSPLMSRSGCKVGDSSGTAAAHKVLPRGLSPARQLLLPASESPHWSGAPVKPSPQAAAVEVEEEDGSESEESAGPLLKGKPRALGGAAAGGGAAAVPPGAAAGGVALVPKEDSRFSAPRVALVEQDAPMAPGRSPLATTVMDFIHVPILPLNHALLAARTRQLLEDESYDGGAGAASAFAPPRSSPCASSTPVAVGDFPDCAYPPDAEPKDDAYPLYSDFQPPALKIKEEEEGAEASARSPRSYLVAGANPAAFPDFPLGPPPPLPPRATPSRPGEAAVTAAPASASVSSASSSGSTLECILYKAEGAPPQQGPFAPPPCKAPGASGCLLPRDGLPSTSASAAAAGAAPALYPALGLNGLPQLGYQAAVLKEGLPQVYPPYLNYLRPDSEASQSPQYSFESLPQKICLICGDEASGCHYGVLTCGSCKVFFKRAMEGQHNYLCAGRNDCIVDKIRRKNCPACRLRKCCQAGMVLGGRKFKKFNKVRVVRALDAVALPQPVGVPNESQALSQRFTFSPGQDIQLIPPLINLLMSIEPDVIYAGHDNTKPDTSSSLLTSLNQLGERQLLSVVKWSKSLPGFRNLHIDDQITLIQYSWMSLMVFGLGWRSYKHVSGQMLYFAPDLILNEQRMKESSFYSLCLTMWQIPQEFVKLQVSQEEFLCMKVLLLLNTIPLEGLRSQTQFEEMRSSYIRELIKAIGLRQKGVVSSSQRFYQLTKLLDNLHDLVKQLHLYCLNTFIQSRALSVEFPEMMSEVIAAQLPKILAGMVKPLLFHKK
Sequence of Androgen receptor (Homo sapiens) (P10275 whole entry, looked up): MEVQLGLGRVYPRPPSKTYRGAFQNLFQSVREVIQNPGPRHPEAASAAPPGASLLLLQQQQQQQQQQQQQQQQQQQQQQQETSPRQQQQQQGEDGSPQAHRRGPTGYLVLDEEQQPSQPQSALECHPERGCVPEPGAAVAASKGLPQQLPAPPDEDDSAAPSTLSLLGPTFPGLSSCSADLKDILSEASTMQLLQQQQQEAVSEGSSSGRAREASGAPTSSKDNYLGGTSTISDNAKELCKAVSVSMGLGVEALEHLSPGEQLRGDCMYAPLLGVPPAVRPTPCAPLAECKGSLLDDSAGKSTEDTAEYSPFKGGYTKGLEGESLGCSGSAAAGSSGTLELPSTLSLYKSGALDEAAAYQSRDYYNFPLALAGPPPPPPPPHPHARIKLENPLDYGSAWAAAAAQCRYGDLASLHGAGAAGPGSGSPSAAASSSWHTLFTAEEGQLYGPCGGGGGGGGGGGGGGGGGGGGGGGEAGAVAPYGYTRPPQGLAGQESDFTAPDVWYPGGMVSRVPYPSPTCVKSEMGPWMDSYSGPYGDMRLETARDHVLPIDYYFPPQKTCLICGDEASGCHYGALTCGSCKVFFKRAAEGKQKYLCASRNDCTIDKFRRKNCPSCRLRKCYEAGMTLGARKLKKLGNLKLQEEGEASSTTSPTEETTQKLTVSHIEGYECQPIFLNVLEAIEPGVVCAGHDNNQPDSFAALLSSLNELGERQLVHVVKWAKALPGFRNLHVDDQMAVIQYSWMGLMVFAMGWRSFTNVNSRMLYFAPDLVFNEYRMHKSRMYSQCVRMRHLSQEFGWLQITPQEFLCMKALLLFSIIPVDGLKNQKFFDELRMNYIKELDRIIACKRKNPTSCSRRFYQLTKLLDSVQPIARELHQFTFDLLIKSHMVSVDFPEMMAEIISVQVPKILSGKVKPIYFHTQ
Sequence of Thyrotropin receptor (Homo sapiens) (P16473 whole entry, looked up): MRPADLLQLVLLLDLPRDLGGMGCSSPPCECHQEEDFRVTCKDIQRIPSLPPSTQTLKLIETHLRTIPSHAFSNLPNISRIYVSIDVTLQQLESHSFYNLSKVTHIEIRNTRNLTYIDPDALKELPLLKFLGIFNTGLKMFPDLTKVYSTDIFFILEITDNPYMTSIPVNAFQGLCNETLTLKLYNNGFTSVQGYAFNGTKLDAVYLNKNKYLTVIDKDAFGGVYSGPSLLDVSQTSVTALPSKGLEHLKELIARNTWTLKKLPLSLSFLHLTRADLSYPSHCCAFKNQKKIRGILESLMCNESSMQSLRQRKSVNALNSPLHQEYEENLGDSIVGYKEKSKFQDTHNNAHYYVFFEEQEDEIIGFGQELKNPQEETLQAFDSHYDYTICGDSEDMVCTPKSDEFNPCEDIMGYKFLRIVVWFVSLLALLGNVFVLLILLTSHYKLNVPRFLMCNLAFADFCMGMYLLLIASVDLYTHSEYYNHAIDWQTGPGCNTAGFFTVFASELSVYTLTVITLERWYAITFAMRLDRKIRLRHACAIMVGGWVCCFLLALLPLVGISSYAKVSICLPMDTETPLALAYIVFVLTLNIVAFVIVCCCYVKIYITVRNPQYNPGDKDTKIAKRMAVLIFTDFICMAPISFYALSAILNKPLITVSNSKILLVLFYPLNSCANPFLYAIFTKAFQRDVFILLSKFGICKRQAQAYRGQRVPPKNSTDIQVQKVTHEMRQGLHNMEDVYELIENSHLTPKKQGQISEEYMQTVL
Sequence of Thyrotropin-releasing hormone receptor (Homo sapiens) (P34981 whole entry, looked up): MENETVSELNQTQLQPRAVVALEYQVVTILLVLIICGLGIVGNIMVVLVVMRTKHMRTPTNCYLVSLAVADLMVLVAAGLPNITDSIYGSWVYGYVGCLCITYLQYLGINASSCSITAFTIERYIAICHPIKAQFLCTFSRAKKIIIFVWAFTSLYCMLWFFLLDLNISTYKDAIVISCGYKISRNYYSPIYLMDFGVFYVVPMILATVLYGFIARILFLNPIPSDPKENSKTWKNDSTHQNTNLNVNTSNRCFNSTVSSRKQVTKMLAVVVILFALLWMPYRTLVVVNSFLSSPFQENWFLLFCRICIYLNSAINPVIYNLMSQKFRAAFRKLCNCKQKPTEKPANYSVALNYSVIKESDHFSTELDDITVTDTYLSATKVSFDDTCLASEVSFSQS
Sequence of Estrogen receptor (Homo sapiens) (P03372 whole entry, looked up): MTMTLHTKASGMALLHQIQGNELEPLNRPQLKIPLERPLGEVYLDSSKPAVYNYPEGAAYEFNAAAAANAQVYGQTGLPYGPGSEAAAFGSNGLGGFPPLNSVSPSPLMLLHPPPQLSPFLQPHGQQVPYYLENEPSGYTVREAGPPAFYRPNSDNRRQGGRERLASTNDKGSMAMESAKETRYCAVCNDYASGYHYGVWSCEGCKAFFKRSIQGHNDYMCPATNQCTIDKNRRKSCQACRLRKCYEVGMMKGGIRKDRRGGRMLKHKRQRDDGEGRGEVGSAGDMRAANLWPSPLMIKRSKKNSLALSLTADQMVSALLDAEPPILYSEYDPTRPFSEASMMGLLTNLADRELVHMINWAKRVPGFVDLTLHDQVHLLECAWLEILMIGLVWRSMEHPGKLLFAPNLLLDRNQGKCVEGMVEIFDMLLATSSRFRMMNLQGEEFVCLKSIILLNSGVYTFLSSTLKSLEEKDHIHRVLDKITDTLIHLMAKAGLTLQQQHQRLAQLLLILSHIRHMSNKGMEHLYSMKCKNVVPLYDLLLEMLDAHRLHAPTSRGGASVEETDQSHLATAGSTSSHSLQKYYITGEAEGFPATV

Turning to `O=C(CCCCCCCCc1cccnc1)N1CCC(C=C(c2ccccc2)c2ccccc2)CC1`, the Potency in test [1] was 61.1 µM (active); in test [2], 21.7 µM (active); in test [4], 24.3 µM (active); in test [7] it was 30.6 µM (active); in test [8], 54.9 µM (active); in test [9] it was 54.9 µM (active). Further, the Potency result in test [3], in [5], in [6], in test [10], in [11] and in test [12] was “inactive” each time.
For `CCOC(=O)[C@H](O)[C@@H](O)C(=O)OCC`, the Potency result in [1], in [2], in [3], in test [4], in [13] and in test [15] was “inactive” throughout. Also, the Potency result in test [7], in test [9], in test [10], in [11], in test [17] and in test [12] was “inactive” throughout. Moreover, the Potency result in [18] is “inactive”. The molecule was classed as inactive in test [14] and in test [16].
Turning to `CCN(CCC#N)c1ccc(N=Nc2ccc([N+](=O)[O-])cc2)cc1`, the Potency result in test [1], in test [2], in [3], in test [4], in [5] and in test [6] was “inactive” in each case. Further, the Potency entry in test [13], in test [15], in test [7], in test [19], in test [8] and in test [9] was “inactive” each time. Further, the Potency result in test [10], in test [11], in test [17], in [12] and in test [18] was “inactive” each time. The result in test [14] and in test [16] was inactive.
As for `CCCCCCCCCCCCCCCCCCNC(=O)OC1CCN(C(=O)OC[C@H](COC(=O)N(Cc2cccc[n+]2CC)C(=O)c2ccccc2OC)OC)CC1`, the Potency in [1] was 26.6 µM (active); in test [2], 26.6 µM (active); in test [6], 29.8 µM (active); in test [13] it was 26.6 µM (active); in test [17], 26.6 µM (active); in [18], 29.8 µM (active). In addition, the Potency entry in [3], in [5], in [10], in [11] and in test [12] was “inactive” each time.
`CC1(C)[C@H]2CC[C@]1(C)C(=O)C2`: the Potency result in [1], in test [2], in test [4], in [20], in test [5] and in test [6] was “inactive” throughout. In addition, the Potency entry in test [13], in [7], in [8], in test [9], in [10] and in test [11] was “inactive” in each case. The Potency entry in test [17] and in test [12] was “inactive” in each case. Moreover, the molecule was classed as inactive in [14] and in test [16]. For the same molecule, the Potency in test [18] is 61.1 µM (active).
Take `C=C(C)C1CCC(C)CC1O` (stereo not given): the Potency result in test [1], in [2], in [4], in [5], in test [6] and in test [13] was “inactive” throughout. Moreover, the Potency result in [7], in test [8], in test [9], in test [17], in test [12] and in [18] was “inactive” in each case. Moreover, the molecule was classed as inactive in [14] and in [16].
`CC(c1cc(C(C)(C)C)cc(C(C)(C)C)c1O)c1cc(C(C)(C)C)cc(C(C)(C)C)c1O`: the Potency entry in test [1], in test [2], in test [4], in [20], in test [5] and in test [6] was “inactive” each time. For the same molecule, the Potency entry in test [13], in test [7], in [19], in test [8], in test [9] and in [10] was “inactive” throughout. Also, the Potency result in [11], in test [17] and in test [12] was “inactive” in each case. Also, the molecule was classed as inactive in [14] and in [16].
